# Reference: PubChem BioAssay AID686978 (National Center for Advancing Translational Sciences (NCATS), 2013)
# Values joined by “and” are separate entries in the source; they are usually repeats but may differ in a detail not shown here. Identical values can stand only once. Out of some 420,000 compounds screened, about 64,000 (15%) were called active. Inconclusive results (about 27%) are left out. Calls follow the shape of the dose curve; as a rule, active = well fitted inhibition curve with a large enough effect; inconclusive = small, poorly fitted or top-dose-only effect; inactive = flat fitted curve, though single readings scatter. The list is a sample of the results.
# Test: qHTS for Inhibitors of human tyrosyl-DNA phosphodiesterase 1 (TDP1): qHTS in cells in absence of CPT; also: nearly all actives have a fitted effect of over 55% in size
# Details: DT40 Tdp1-/- hTDP1 cells, no CPT, ATP luminescence, 48 h; activity change, negative = growth inhibition: at 46.2 µM (top of the series)
# Summary of the method: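 Stably hTDP1-transfected Tdp1-null chicken DT40 cells were treated with library compounds minus camptothecin and grown for at least 48 hr at 37 °C, after which cellular ATP was quantified by luminescence.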
# % is scaled to controls: 0 for no effect and ±100 for the full control effect; potency is read from the fitted curve at half-maximal effect.
Compound,"activity change, negative = growth inhibition",Potency
CCN(CC)Cc1cc(C(C)=O)ccc1O,-12% (inactive),–
CCOC(=O)[C@]12CCC=C1N(Cc1ccco1)C(=O)[C@H](CC(=O)N1CCSCC1)C2,-10.7% (inactive),–
O=C(CNC(=O)c1ccc(-c2ccccc2)cc1)OCc1ccc(Cl)cc1,-16.5% (inactive),–
COc1cc(NC(=O)Cn2c(=O)n(Cc3ccco3)c(=O)c3oc4ccccc4c32)cc(OC)c1,-13.2% (inactive),–
CCO/C=C1\C(=O)N(c2ccc(OCC)cc2)C(=O)c2ccccc21,-1.17% (inactive),–
CCOc1cc(NC(=O)Nc2ccccc2)c(OCC)cc1NC(=O)CC,-29.2% (inactive),–
CNC(=O)c1nnc(Cc2ccc(Cl)cc2)o1,-2.66% (inactive),–
CCOc1ccc(Nc2nc(Cl)nc(N3CCN(c4ccc(OC)cc4)CC3)n2)cc1,–,13 µM (active)
CC(=O)C1=C(O)C(=O)N(c2ccc(Br)cc2)C1c1ccc([N+](=O)[O-])cc1 (configuration not stated),21.4% (inactive),–
Cc1ccc(CCN2CC(C(=O)NCCc3ccccc3)CC2=O)cc1 (configuration not stated),-19.1% (inactive),–
CCOc1ncccc1C(=O)OCC(=O)c1c[nH]c2ccccc12,10.8% (inactive),–
CN1CC(O)c2cc(N=NC(N)=O)c(O)cc21 (configuration not stated),-2.16% (inactive),–
O=C(Nc1cccnc1Oc1ncnc2cc(Cl)ccc12)c1ccc(F)cc1,1.07% (inactive),–
CCO[C@H]1OC(C(=O)N2CCOCC2)=C[C@@H](c2ccc3c(c2)OCO3)[C@@H]1CCCO,2.7% (inactive),–
COc1ccc(N/N=C2/CCCCC2=O)cc1,-3.32% (inactive),–
COc1ccc(CNc2ncncc2-c2ccccc2C)c(OC)c1,-21.4% (inactive),–
Cc1ccc(S(=O)(=O)N2CCN(c3ncnc4ccccc34)CC2)cc1,–,820 nM (active) and 1.26 µM (active)
S=c1[nH]nc(-c2ccco2)n1/N=C/c1ccc(Br)s1,-0.549% (inactive),–
Cc1ccc(-c2noc(CC(c3ccccc3)c3ccccc3)n2)cc1,-11.5% (inactive),–
CCC(C)(C(=O)Nc1ccccc1C)N(C(=O)CNC(C)=O)c1ccc(C)cc1 (configuration not stated),-15.5% (inactive),–
CC(C)n1ncc2c(C(=O)N3CCN(Cc4cccs4)CC3)cc(C3CC3)nc21,–,25.9 µM (active)
OCCN1CCN(c2ncnc3c2ncn3[C@H]2CN(Cc3ccco3)C[C@@H](CO)O2)CC1,-10.1% (inactive),–
CCc1ccc(CNC(=O)C2CCN(c3nn4cc(-c5ccc(F)cc5)nc4s3)CC2)cc1,-16.1% (inactive),–
Cc1cc(-c2n[nH]c(=S)n2/N=C/c2ccco2)n[nH]1,13.9% (inactive),–
COc1cc(/C=C2\C(=N)N3N=C(CC(=O)N4CCOCC4)SC3=NC2=O)cc(OC)c1OC,12.8% (inactive),–
Cc1ccc(S(=O)(=O)NCC(=O)OCC(=O)N2CCc3ccccc32)cc1,-22.6% (inactive),–

Compound,"activity change, negative = growth inhibition",Potency
C=CCNC(=S)NNc1ncnc2sc3c(c12)CC(C)(C)OC3,–,5.17 µM (active)
CC1Cc2ccccc2N1S(=O)(=O)c1ccc(Cl)nc1 (configuration not stated),-14.7% (inactive),–
Cc1ccc(NC(=O)Nc2nnc(-c3ccncc3)s2)cc1,–,11.6 µM (active)
CCOC(=O)N1CCN(C(=O)C(C)NC(=O)c2ccco2)CC1 (configuration not stated),1.25% (inactive),–
Cc1cccc(N2CCN(c3ccc(C(N)=O)cc3[N+](=O)[O-])CC2)c1C,-4.39% (inactive),–
O=C(CSC1=Nc2ccccc2C2=NC(CC(=O)NCc3ccco3)C(=O)N12)NCc1ccco1 (configuration not stated),1.91% (inactive),–
COc1ccc(N(CC(=O)NC2CCCC2)C(=O)CS(=O)CC(=O)Nc2ccc3c(c2)OCO3)cc1 (configuration not stated),17.1% (inactive),–
CC(C)Cn1c(=O)c2ccccc2n2c(CCC(=O)N3CCN(c4cccc(Cl)c4)CC3)nnc12,–,7.31 µM (active)
CC(C)C[C@H]1CN([C@@H](CC(C)C)CN2CCC[C@@H]2CN2C(=O)C(=O)NC[C@@H]2Cc2ccccc2)C(=O)C(=O)N1CCc1ccccc1,–,16.4 µM (active)
CC1CCCCN1S(=O)(=O)CCNC(=O)c1ccccc1 (configuration not stated),-11.4% (inactive),–
CCc1ccc([C@@H]2CC(=O)[C@@H]3CN(S(=O)(=O)c4ccc(C)cc4)[C@H](c4ccc(Cl)cc4)C[C@@H]3N2S(=O)(=O)c2ccc(C)cc2)cc1,8.29% (inactive),–
Cc1nnsc1C(=O)Nc1cccc(Cl)c1C,-1.62% (inactive),–
COC(=O)C1C(=O)NCC1c1ccc(OC)cc1 (configuration not stated),-1.94% (inactive),–
COc1ccc(S(=O)(=O)N2CCC(C(=O)NCCC(=O)NCCc3cccc(F)c3)CC2)cc1,-27% (inactive),–
O=C(Nc1nccs1)c1cc(S(=O)(=O)N2CCOCC2)c(Cl)cc1Cl,-12% (inactive),–
COc1ccc(Nc2cc(=O)n(-c3ccccc3)c3c2c(=O)n(C)c(=O)n3C)cc1,-18.7% (inactive),–
O=C(CN1CCC(NC(=O)C2CC2)CC1)Nc1ccccc1[N+](=O)[O-],-8.6% (inactive),–
CC(C)c1c(C(=O)N/N=C/c2ccc(-c3ccccc3)cc2)nnn1-c1nonc1N,1.96% (inactive),–
CCCOc1ccc(C2c3c(oc4cc(C)c(C)cc4c3=O)C(=O)N2CCCN2CCOCC2)cc1 (configuration not stated),-19.8% (inactive),–
CC(C)NC(=O)NC(=O)CSc1nnc(-c2ccccc2F)n1N,14.1% (inactive),–
Cc1nc2ccc(C(=O)N3CCSCC3)cc2s1,-8.92% (inactive),–
CC12CN3CCN(CC(C3)/C1=N\NC(=O)c1ccccc1N)C2,2.03% (inactive),–
CCOc1ccc(S(=O)(=O)Nc2ccncc2)c(C)c1C,-7.83% (inactive),–
O=S(=O)(Nc1cc(Cl)ccc1N1CCOCC1)c1ccccc1Cl,-1.88% (inactive),–
CN(CCC#N)c1ccc(C=O)cc1,-5.8% (inactive),–
Cc1cc(C(=O)NNC(=O)c2cccc(S(=O)(=O)N3CCOCC3)c2)c2ccccc2n1,-3.56% (inactive),–

Compound,"activity change, negative = growth inhibition",Potency
CC1CCN(c2ccc3c(c2)S(=O)(=O)c2cc(C(=O)O)ccc2C3=O)CC1,-0.649% (inactive),–
O=C(COC(=O)c1ccco1)Nc1ccc(Cl)cn1,6.19% (inactive),–
CCC(=O)N1c2ccc(S(=O)(=O)CCC(=O)N3CCN(c4ccccc4)CC3)cc2CC1C (configuration not stated),-26.5% (inactive),–
CCOc1ccc(OCCSc2nc3ccccc3n2CC(=O)O)cc1,-18.2% (inactive),–
N#CCSc1nc2ccc(N3CCOCC3)cc2c(=O)n1CCc1ccccc1,–,20.6 µM (active)
COc1cccc(C(=O)N2CCCC(CCC(=O)NCc3ccc(F)c(F)c3)C2)c1 (configuration not stated),-58.6% (inactive),–
CC(=O)c1ccccc1NC(=O)CC1(CC(=O)O)CCCCC1,1.97% (inactive),–
CCN(CC)CCCNC(=O)CCc1ccccc1,-0.8% (inactive),–
CCc1nc2nc(C)c(NS(=O)(=O)c3ccc4c(c3)CCCC4)c(=O)n2[nH]1,3.52% (inactive),–
O=C(Nc1ccn(Cc2ccccc2F)n1)c1ccc(COc2ccc(Cl)cc2Cl)o1,–,25.9 µM (active)
O=c1[nH]c2c(c(=O)n1-c1ccccc1)CCO2,-19.7% (inactive),–
O=C1c2cccnc2C(=O)N1Cc1cccs1,-22% (inactive),–
COc1cccc(Cn2c(=O)cnc3cncnc32)c1,–,0.731 µM (active)
CCCOc1cccc(C(=O)Nc2cccc(NC(=O)c3ccc(C(C)(C)C)cc3)c2)c1,–,29.1 µM (active)
CC(C)(C)n1nnnc1C(c1ccccc1F)N1CCN(C(=O)c2ccco2)CC1 (configuration not stated),-12.2% (inactive),–
Cc1sc2ncn(CC(=O)NCCN(C)C)c(=O)c2c1S(=O)(=O)N1CCC(C)CC1,1.52% (inactive),–
Cc1ccc(C(=O)N2CCN(C(=O)N3CCOCC3)CC2)cc1,-0.848% (inactive),–
O=S(=O)(Nc1ccccc1N1CCOCC1)c1ccc(Cl)s1,-17.2% (inactive),–
Cc1cc(C(=O)Nc2c(C)nn(Cc3ccccc3)c2C)on1,3.16% (inactive),–
CCOC(=O)CSc1nnc(-c2ccncc2)o1,-15.1% (inactive),–
COc1cc(CN2CCC(C(N)=O)CC2)ccc1OCc1ccccc1,-5.51% (inactive),–
Cc1cccc(N2CCN(c3c(CN4CCCC4)c(=O)oc4ccccc34)CC2)c1C,–,inactive
CS(=O)(=O)Nc1cccc(-c2cn3ccccc3n2)c1,-17.7% (inactive),–
CN(C)/C(=N\OC(=O)c1ccccc1)c1nonc1N,-6.06% (inactive),–
Cn1ncc2c(N3CCCCC3)nc(NCCCO)nc21,-1.11% (inactive),–
COc1ccc(NC(=O)C2CCC(CNS(=O)(=O)c3csc(C(N)=O)c3)CC2)cc1OC (configuration not stated),18.6% (inactive),–

Compound,"activity change, negative = growth inhibition",Potency
COc1ccc(OC)c(-n2nnc3c(sc4nc(C)c(Br)c(C)c43)c2=O)c1,1% (inactive),–
COc1ccc(N2CCN(c3nc(-c4ccccc4F)nc4ccccc34)CC2)cc1,–,16.4 µM (active)
CCOC(=O)/C(=N\Nc1ccccc1[N+](=O)[O-])c1csc(Nc2ccccc2)n1,–,16.4 µM (active)
N#Cc1ccccc1S(=O)(=O)N1CCN(Cc2c(O)ccc3ccccc23)CC1,0.994% (inactive),–
O=C(COC(=O)CNS(=O)(=O)c1ccccc1)NC12CC3CC(CC(C3)C1)C2,-26.4% (inactive),–
Cc1ccc(S(=O)(=O)/N=C(/NC(=S)Nc2c(C)n(C)n(-c3ccccc3)c2=O)c2ccccc2)cc1,14.8% (inactive),–
Cc1ccccc1CNC(=O)CCC(=O)N1Cc2ccccc2Oc2ncccc21,-21.1% (inactive),–
Cc1ccc(-c2cc(-c3coc4ccccc4c3=O)c3c(n2)-c2cc(Cl)ccc2OC3)cc1,-9.37% (inactive),–
O=C1CCCCC1Sc1ccc(Cl)cc1[N+](=O)[O-] (configuration not stated),-19.5% (inactive),–
COc1ccc(C2=NN(C(C)=O)C(c3ccccc3)C2)cc1 (configuration not stated),-9.61% (inactive),–
C=CCn1c(COc2ccccc2C)nnc1SCC(=O)O,2.03% (inactive),–
O=C(CN1CCN(c2ccc(O)cc2)CC1)Nc1cc(S(=O)(=O)N2CCOCC2)ccc1Cl,–,13 µM (active)
COc1ccc(-c2cc(NC=O)c3ncc(-c4ccccc4)n3c2)cc1OC,–,8.2 µM (active)
CN(Cc1ccccc1)C(=O)C(=O)c1cn(CC(=O)N2CCCC2)c2ccccc12,-19.2% (inactive),–
Cc1cc(C)n2nc(C(=O)NC(C)(C)C)nc2n1,–,inactive
COCCN(C(=O)CCC(=O)Nc1nccs1)C(C(=O)NC(C)(C)C)c1ccc(Cl)cc1 (configuration not stated),-20.2% (inactive),–
CC(C)c1nnc(NC(=O)COC(=O)/C=C/c2ccc([N+](=O)[O-])cc2)s1,-1.16% (inactive),–
CCN(c1ccccc1)S(=O)(=O)c1ccc(N)cc1,-11.5% (inactive),–
COc1ccc(-c2nc3cc(C)ccn3c2NC2CCCCC2)cc1SC1CCCCC1,–,20.9 µM (active)
CCCOC(=O)C1=C(C)NC2=C(C(=O)C(C(=O)OC)C(C)C2)C1c1ccc(N(C)C)cc1 (configuration not stated),-16.4% (inactive),–
COc1cccc(/C=C2\SC(=S)N(CCCC(=O)N3CCOCC3)C2=O)c1,–,18.4 µM (active)
O=C(c1cn(CC2CCCN(Cc3cc4ccccc4s3)C2)nn1)N1CCCC1 (configuration not stated),-9.65% (inactive),–
Cc1cc(NC(=O)CSc2nc(C(C)C)nc3sc4c(c23)CCC(C)C4)no1 (configuration not stated),–,23.1 µM (active)
COc1ccccc1-c1cc(C(F)(F)F)nc(S(=O)(=O)CCCC(=O)Nc2ccc(F)cc2F)n1,–,3.66 µM (active)
